Consider 40 compounds from PubChem BioAssay (NCATS).

Several values for one entry are separate records, joined by “and”; a condition that tells them apart may be missing. Equal entries are not always repeated. Records with an inconclusive call do not appear. A number with no mark means an inactive call. Activity calls are given as the source filed them. Calls come from the whole dose curve; as a rule, active = well fitted cell-killing curve with a large enough effect; inconclusive = small, poorly fitted or top-dose-only effect, or effect the other way; inactive = no such curve, though single readings can be large or run the other way.
Potency is the fitted concentration of half-maximal effect.

The nature of this experiment: Viability qHTS for spleen associated tyrosine kinase inhibitor (SYKi) drug resistant MV4-11 cells (AID 1963824). Note: nearly all actives have a fitted effect of over 35% in size. The conditions noted are these: SYKi-resistant MV4-11 viability, CellTiter-Glo, 72 h; series mostly up to 45 µM; viability, % of control: at the top concentration. An excerpt:
Department of Medicine, Hematology/Oncology
University Hospital Frankfurt, Germany.
Trials have shown promising clinical activity of the selective SYK inhibitor entospletinib in patients with high expressing HOXA9/MEIS1 acute leukemias. As the development of resistance mechanisms is a common problem in the use of targeted drugs, we performed a chemical library screen to identify drug sensitivities in SYK inhibitor resistant AML cells. […] Glucocorticoids are potent immunosuppressants which work in part by inhibiting the transcription of cytokine genes.
Described herein is a viability screen to look for activity in the SYK inhibitor drug resistant cell line against four NCATS compound libraries (MIPE 5.0, NPC, NPACT, and Kinase) totaling 11372 compounds. Active hits were reacquired for confirmation and further secondary assay testing.
SEQUENCE No. (e.g., 1, 2, 3, etc.); […] (e.g., Cells, Incubation, Reagent, etc.); VALUE; DESCRIPTION.
1; Media; 2uL; white, solid-bottom Corning assay plate.
2; Compounds; 23nL; Echo acoustic dispenser.
3; Cell; 5uL; 500 cells per well.
4: Incubation; 72hr; 37 C, 5% CO2, 95% humidity.
5; Reagent; 3uL; CellTiter-Glo reagent (Promega).
6; Incubation; 10min; room temperature.
7; Detection; Luminescence; ViewLux plate reader (PerkinElmer).
NOTES (numbers refer to Sequence numbers above
1. Quantitative high-throughput screening (qHTS) of small molecule compounds was conducted on drug resistant SYKi MV4-11 cell line.
2. Twenty-three nanoliter of small molecule compounds were added to each assay plates using the Echo acoustic dispenser (Beckman Coulter).
3. Cells were seeded into the assay plates at a final density of 500 cells in 5uL of media per well using the Multidrop Combi dispenser.
4. Plates were covered with stainless steel gasketed lids and incubated for 72 hours at standard cell culture conditions.
5. Viability was assessed by adding 3uL of CellTiter-Glo detection reagent (Promega).
6. Plates were covered with gasket lids and incubated for 10 minutes at room temperature.
7. Luminescence was measured on a ViewLux plate reader (PerkinElmer).
For orientation: qHTS replaces the single test concentration by a dilution series.
With `O=C(NCc1cccc(O)c1)c1cc2cc(F)ccc2[nH]1`, the Potency is 13 µM (active). For `Cc1cc(-c2ncc(-c3cccnc3)cc2/C=C/c2ccccc2)cnc1-c1cccnc1`, the “viability, % of control” value is 81.7%. Still for that read-out and setting: the figure for `O=C(Nc1cccnn1)N1CCN(c2nccc(-c3ccc(F)c(F)c3)n2)CC1` is 84.7% [at 91.9 µM].

Consider `C=C[C@]1(C)C[C@H](O)[C@H]2C(=C)C(=O)O[C@@H]2[C@H]1C(=C)CO`, for which the Potency is 14.6 µM (active). On to `CCOc1c2c(c(OCC)c3ccccc13)C(=O)N(c1ccc(CC(=O)NS(=O)(=O)c3ccccc3)cc1)C2`, for which the “viability, % of control” value was 111%.

As to `COc1ccc2c(c1)C(C(=O)N(Cc1ccc(N(C)C)cc1)c1ccc(C(C)C)cc1)CCC2` (stereo not given), the Potency is 14.6 µM (active). On to `CC(NC(CCc1ccccc1)C(=O)O)C(=O)N1C(=O)N(C)CC1C(=O)O` (stereo not given), for which the “viability, % of control” value is 91.4%. `C[C@H]1[C@H](C)CC[C@]2(C(=O)O)CC[C@]3(C)C(=CC[C@@H]4[C@@]5(C)CC[C@H](O)C(C)(C)[C@@H]5CC[C@]43C)[C@H]12`: the Potency is 20.9 µM (active).

In the case of `C#C[C@]1(O)CC[C@H]2[C@@H]3CCc4cc(OC5CCCC5)ccc4[C@H]3CC[C@@]21C`, the Potency is 11.9 µM (active).

Regarding `CNC1CCCN(c2c(F)cc3c(=O)c(C(=O)O)cn(C4CC4)c3c2OC)C1` (stereo not given), the “viability, % of control” value is 106%. As to `O=C(O)[C@H](O)c1ccccc1`, the “viability, % of control” value is 81.5%. Turning to `CN1CCC(NC(=O)c2cc(-c3c(O)cc(O)cc3Oc3ccc([N+](=O)[O-])cc3)on2)CC1`, the Potency is 0.103 µM (active). `CC(C)C1(O[C@@H]2O[C@H](CO)[C@@H](O)[C@H](O)[C@H]2O)CC=C(CO)CC1` (stereo not given in full): the “viability, % of control” value is 94.3%. Turning to `CC1OC(OC2C(C)OC(OC3C(OC(=O)C45CCC(C)(C)CC4C4=CCC6C7(C)CCC(OC8OC(C(=O)O)C(O)C(O)C8OC8OC(CO)C(O)C(OC9OC(C)C(O)C(O)C9O)C8O)C(C)(CO)C7CCC6(C)C4(C)CC5)OC(CO)C(O)C3O)C(O)C2O)C(O)C(O)C1O` (stereo not given), the viability, % of control was 97% [at 9.25 µM]. `C=C[C@H]1[C@H](O[C@@H]2O[C@H](CO)[C@@H](O)[C@H](O)[C@H]2O)OC=C(C(=O)OC)[C@H]1CCOC(=O)c1cc(O)c(O)c(O)c1`: the “viability, % of control” value is 76.8% [at 17.3 µM]. Take `Cn1ncnc1[C@@H]1c2n[nH]c(=O)c3cc(F)cc(c23)N[C@H]1c1ccc(F)cc1`: the “viability, % of control” value was 71.3%. Regarding `CC(C)(C)NCC(O)COc1ccccc1OCC1CCCO1` (stereo not given), the Potency was 0.015 µM (active). The same measure, in the same setting: the figure for `CCN(CCCOc1ccc2c(Nc3cc(CC(=O)Nc4cccc(F)c4)[nH]n3)ncnc2c1)CCOP(=O)(O)O` is 58 nM (active) and 372 nM (active).

For the compound `CC(C)(C)c1[nH]cnc1/C=c1\[nH]c(=O)/c(=C/c2ccccc2)[nH]c1=O`, the Potency was 0.0934 µM (active).

For the compound `C=C1CCC2C(OC(=O)C2(O)COC(C)=O)C2C(=C)C(O)CC12` (stereo not given), the “viability, % of control” value is 87.3%. As for `COc1cc(C(=O)NC2CCN(C)CC2)ccc1Nc1ncc2c(n1)N(C1CCCC1)CCC(=O)N2C(C)C`, the Potency was 4.17 µM (active). The same measure, in the same setting: the figure for `COc1ccc(C(=O)CC2(O)C(=O)Nc3c(Cl)ccc(Cl)c32)cc1` (stereo not given) is 3.26 µM (active). `CCOC(=O)[C@H](CCc1ccccc1)N[C@@H](C)C(=O)N(CC(=O)O)C1Cc2ccccc2C1`: the “viability, % of control” value is 54.2%. Take `CC(C)C(C#N)O[C@@H]1O[C@H](CO[C@@H]2OC[C@](O)(CO)[C@H]2O)[C@@H](O)[C@H](O)[C@H]1O` (stereo not given in full): the “viability, % of control” value was 86.5%. Consider `O=C(OOC(=O)c1ccccc1)c1ccccc1`, for which the “viability, % of control” value was 104%.

With `N[C@@]1(C(=O)O)CS(=O)(=O)[C@H]2[C@H](C(=O)O)[C@H]21`, the “viability, % of control” value is 81.2%.

Consider `O=C(Nc1ccccc1-c1cn2c(CN3CCNCC3)csc2n1)c1cnc2ccccc2n1`, for which the Potency was 13 µM (active).

As to `CN(C)[C@@H]1C(=O)C(C(N)=O)=C(O)[C@@]2(O)C(=O)C3=C(O)c4c(O)cccc4C[C@H]3C[C@@H]12`, the “viability, % of control” value is 76.5%.

Take `Nc1ccccc1NC(=O)c1ccc(CNc2nccc(-c3cccnc3)n2)cc1`: the Potency is 0.231 µM (active).

`NS(=O)(=O)c1ccc(N=Nc2c(O)[nH]c3ccc(Br)cc23)cc1`: the Potency was 1.03 µM (active). As to `CCN(CC)S(=O)(=O)c1ccc(C(=O)O)cc1`, the “viability, % of control” value was 96.6%.

Take `COc1cc(CNC(=O)CCCC/C=C/C(C)C)ccc1O`: the Potency was 18.4 µM (active). Regarding `N#Cc1cc(CN2CCC(Nc3ncnc4sc(Cl)cc34)CC2)ccc1F`, the Potency was 13 µM (active). On to `CCN(CC)C(=O)C1CN2CCc3cc(OC)c(OC)cc3C2CC1OC(C)=O` (stereo not given), for which the “viability, % of control” value is 92.3%.

Take `Nc1nc(=O)n([C@@H]2O[C@H](CO)[C@@H](O)[C@@H]2F)cc1I`: the “viability, % of control” value was 63.6%.

As for `O=C(NNc1nc2cc(F)ccc2n2cccc12)c1cnccn1`, the Potency was 0.731 µM (active). On the same count and under the same terms, the figure for `O[C@@H](CNC[C@H](O)[C@H]1CCc2cc(F)ccc2O1)[C@@H]1CCc2cc(F)ccc2O1` is 21.1 µM (active). Regarding `C=CCCN1CCC2(CC1)CN(C(=O)c1c(F)cccc1F)c1ccc(Cl)cc12`, the Potency was 10.3 µM (active). On to `CCN(CC)CCOC(=O)C1(c2ccccc2)CCCC1`, for which the “viability, % of control” value was 75.8%.

`CC(=O)c1ccc2c(c1)N(CCCN(C)C)c1ccccc1S2`: the Potency was 11.9 µM (active).
